Screening results from PubChem BioAssay.
PLK1 PBD inh = PLK1 (human) polo-box domain binding inhibition | P53350 | Plk1 PBD binding of FITC phosphopeptide, fluorescence polarization | Potency, µM, most hits filed as inhibitors | 360,000 tested, 2.8% active | AID 720504; further: series mostly up to about 57 µM; nearly all actives have a fitted effect of over 65% in size
BAZ2B block = blocks human BAZ2B. AlphaScreen BAZ2B-H3K14Ac peptide displacement. Potency, µM (series often up to 114 µM), usual class: inhibitors. 360,000 tested, 4.4% active. AID 504333; further: nearly all actives have a fitted effect of over 60% in size
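Inhibition is scored as reduced AlphaScreen emission. The BAZ2B/b-H3(5-23)K14Ac complex (50 nM each) in PBS pH 7.4, 0.01% Tween-20 meets compound (up to 110 uM) for 30 min at RT before bead addition.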
G9a block = G9a (human) methyltransferase inhibition | AID 504332 | Potency, µM (doses to about 102 µM), most hits filed as inhibitors | G9a H3K9 monomethylation, AlphaScreen, 2 h | Q96KQ7 | 350,000 tested, 8.8% active; further: nearly all actives have a fitted effect of over 75% in size
Target sequence (Q96KQ7 913-1193 limits assumed): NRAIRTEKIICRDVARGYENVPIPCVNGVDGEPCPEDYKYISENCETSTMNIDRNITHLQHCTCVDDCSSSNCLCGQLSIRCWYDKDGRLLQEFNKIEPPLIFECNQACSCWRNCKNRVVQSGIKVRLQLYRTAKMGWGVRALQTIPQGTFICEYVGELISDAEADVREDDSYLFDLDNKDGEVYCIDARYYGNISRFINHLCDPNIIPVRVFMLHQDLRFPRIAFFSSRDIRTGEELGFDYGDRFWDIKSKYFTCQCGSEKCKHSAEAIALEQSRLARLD
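Step 1: enzyme (final 20 nM) with compound, 15 min RT. Step 2: substrate peptide 500 nM and SAM 20 uM, 2 h RT. Step 3: anti-H3K9me1 antibody and AlphaScreen beads, 10 min, then plate read.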
Sfp PPTase inh = Sfp phosphopantetheinyl transferase inhibition; 310,000 tested, 3.5% active; Biochemical Sfp PPTase activity, qHTS; Potency, µM, actives largely listed as inhibitors; Q9F4F7;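 further: the enzyme is Sfp with the accession as filed and its product quenches rhodamine fluorescence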
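Compounds were incubated with enzyme (final 15 nM) for 15 min at room temperature before substrate addition started the reaction. Fluorescence at 525 nm excitation, 598 nm emission was recorded immediately and after 30 minutes.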
JMJD2A Tudor = blocks the human JMJD2A Tudor domain. AID 504339. Potency, µM (titrated, usually from 114 µM), most hits filed as inhibitors. O75164. 390,000 tested, 4.4% active. AlphaScreen JMJD2A-Tudor / H3K4me3 peptide binding; further: nearly all actives have a fitted effect of over 50% in size
HP1b chromo inh = HP1-beta chromodomain-methylated histone interaction inhibition; AID 540317; P83916; Potency, µM (series often up to 114 µM), actives largely listed as inhibitors; AlphaScreen HP1-beta / biotin-H3K9me3 peptide binding; 390,000 tested, 0.56% active; further: nearly all actives have a fitted effect of over 70% in size
Target sequence (P83916 whole entry, looked up): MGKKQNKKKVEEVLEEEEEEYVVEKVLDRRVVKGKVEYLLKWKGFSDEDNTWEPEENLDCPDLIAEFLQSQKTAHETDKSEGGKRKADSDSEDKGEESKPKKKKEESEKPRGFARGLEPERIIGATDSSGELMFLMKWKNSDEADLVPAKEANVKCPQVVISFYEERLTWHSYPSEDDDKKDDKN
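Compound inhibition of the preformed complex between 50 nM HP1-beta and 50 nM biotinylated H3K9me3 peptide was read by AlphaScreen. Buffer was PBS pH 7.4 with 0.01% Tween-20. Incubations ran 30 min at room temperature, with 10 ug/mL donor/acceptor beads.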
Hits are given with their value; i = inactive; ? = inconclusive; nt = no result given; ! = not active in a repeat; [ ] = remark or other dose. Most compounds without a hit are left out; they make up all but 12% or so of the library. The call rests on the fitted dose curve; in most records, active means well fitted curve in the direction sought with a large enough effect; inconclusive means small, poorly fitted or top-dose-only effect, or another doubt; inactive means no such curve, though single readings can be large; an effect the other way counts as inactive or inconclusive.

SMILES	PLK1 PBD inh	BAZ2B block	G9a block	Sfp PPTase inh	JMJD2A Tudor	HP1b chromo inh
C=CCOc1ccc(CNn2cn[nH]c2=S)cc1OC	i	i	3.2µM	i	22µM	i
COc1ccc(OC)c(NC(=O)C2CCN(Cc3cnn(-c4ccccc4)c3-n3cccc3)CC2)c1	i	?	45µM	i	50µM	?
O=C(NCC1CCN(C(=O)c2c(F)c(F)c(F)c(F)c2F)CC1)c1c(F)c(F)c(F)c(F)c1F	i	i	79µM	i	i	i
O=C(Nc1cc(Cl)cc2c1[nH]c1cnccc12)c1cccnc1	nt	nt	nt	i	nt	nt
CC(c1ccccc1)N1C(=O)c2ccc(C(=O)Nc3ccccc3C(=O)O)cc2C1=O (stereo not given)	24µM	?	nt	i	?	i
Nc1c(C=C2C=CC(=O)C=C2)c(=O)nc2sc(CC(=O)N3CCOCC3)nn12	i	?	nt	i	i	i
Cc1ccc(S(=O)(=O)N2CCN(C(=O)CN3C(=O)CNC3=O)CC2)cc1	i	i	i[12.7 µM]	nt	i	i
CCOC(=O)c1ccc(NS(=O)(=O)c2ccc3c(c2)OCCO3)cc1	nt	i	i	nt	i	i
O=C(O)c1ccc(-n2c(-c3cc(-c4ccco4)[nH]n3)n[nH]c2=S)cc1	i	44.7µM	i[0.501 µM]	44.7µM	20µM	i
Cc1ccc(S(=O)(=O)N[C@H]2COC(=O)[C@@H](Cc3ccccc3)NC(=O)[C@@H](C)COC(=O)C/C=C\[C@@H]2C)cc1	nt	nt	nt	i	nt	nt
COc1ccc(NC(=O)CNC(=O)c2nn(-c3ccc(OC)cc3OC)c(=O)c3ccccc23)c(OC)c1	i	i	i	i	i	i
CCC(CC)CC1CN2CCc3cc(OC)c(OC)cc3C2CC1(O)CC (stereo not given)	i	nt	nt	nt	nt	nt
Cc1ccc(-c2nc(NCc3ccco3)n(C(=O)c3ccco3)n2)cc1	i	i	i	i	i	i
O=C(Cc1ccc(S(=O)(=O)N2CCOCC2)s1)Nc1nc2c(s1)CCCC2	?	17.8µM	nt	i	56.2µM	?
COc1ccc(C2C(C#N)=C3NC(=O)c4c(sc5c4CCCCC5)N3C3=C2C(=O)CC(C)(C)C3)cc1 (stereo not given)	?	i	i	56µM	i	?
OC[C@@H]1O[C@@H](Oc2ccc(O)cc2)[C@H](O)[C@@H](O)[C@@H]1O	nt	nt	nt	i	nt	nt
Cc1ccc(C(=O)C2=C(O)C(=O)N(CCCN3CCOCC3)C23C(=O)N(C)c2ccccc23)o1 (stereo not given)	i	i	?	i	i	i
Oc1c(Br)cc(C2N=C(c3ccccc3Cl)NO2)cc1Br (stereo not given)	i	i	i[0.501 µM]	i	40µM	?
COC(=O)c1ccc(NC(=S)Nc2ccc(O)cc2)cc1	?	i	50µM	?	i	i
COc1ccc(C(=O)N2CCN(C3CCC(c4ccccc4)CC3)CC2)cc1OC (stereo not given)	i	50µM	3.2µM	i	2.8µM	i
COCCn1c(C)cc(C(=O)CSc2nncn2-c2ccccc2)c1C	i	i	50µM	i	i	i
Cc1ccc2c(c1)NC(=O)c1cccc([N+](=O)[O-])c1CO2	nt	i	50µM	i	nt	nt
CNc1ccc(Br)cc(C(=O)/C=C/c2cc(OC)ccc2OC)c1=O	i	28µM	4.5µM	i	25µM	i
O=C(Nc1ccccn1)C1CCN(C(=O)c2ccc(Cl)cc2)CC1	i	nt	nt	nt	nt	nt
COc1cc(/C=C2\CCCc3c2nc2ccccc2c3C(=O)O)cc(Br)c1O	i	?	40µM	i	i	i
SMILES	PLK1 PBD inh	BAZ2B block	G9a block	Sfp PPTase inh	JMJD2A Tudor	HP1b chromo inh
CCn1c(/C=C/c2cc[n+](C)cc2)nc2ccccc21	i	?	35µM	i	?	i
O=C(COC(=O)c1ccc(Cl)nc1)Nc1ccc(N2CCCCC2)cc1	i	nt	nt	nt	i	i
Cc1[nH]c2ccc(C(=O)N3CCN(c4ccccc4Cl)CC3)cc2c1C	i	22µM	?	?	45µM	?
O=C(Cc1ccccc1)Nc1sc2c(c1C(=O)Nc1ccccc1)CCCCC2	nt	?	?	nt	?	i
COc1ccc(-c2cnnc(N/N=C/c3ccc(O)c(O)c3)n2)cc1	i	44.7µM	i	i	39.8µM	i
Cc1occc1C(=O)N1CCCC(N2CCN(c3cccc(Cl)c3)CC2)C1 (stereo not given)	i	i	i[12.7 µM]	i	?	i
Cc1cc2nnc(SC3CCOC3=O)n2c2ccccc12 (stereo not given)	i	i	10µM	i	10µM	i
O=C(CSc1nc2c(c(=O)n1-c1ccc(Cl)cc1)SCC2)Nc1ccc2c(c1)OCCO2	i	i	45µM	i	i	i
CC(=O)N1c2ccc(S(=O)(=O)NCCC(=O)Nc3ccc(C)c(F)c3)cc2CC1C (stereo not given)	i	i	i	i	i	i
O=C(Nc1nnc(-c2ccccn2)o1)c1cccc(Cl)c1	i	nt	i	i	i	i
N#CC1(C#N)CC(C=O)=C(N)C1(C#N)CC(=O)c1ccc(F)cc1 (stereo not given)	?	i	32µM	i	i	i
CCn1c(N)c(C(=O)NCCCOC)sc1=S	21µM	?	28µM	20µM	i	50µM
Cc1ccc(S(=O)(=O)NNC(=O)c2snnc2C)cc1	i	i	10µM	?	79µM	i
N[C@H](Cc1ccccc1)C(=O)O	nt	nt	i	i	nt	nt
COCc1nnc(NC(=O)c2ccc(S(=O)(=O)N3CCCC3)cc2)o1	i	20µM	i	i	13µM	i
CC(C)CN1C(=O)c2ccc(C(=O)Nc3ccc(O)cc3C(=O)O)cc2C1=O	i	?	?	i	i	i
CCc1nccn1S(=O)(=O)c1ccc2ccc(C)cc2c1	i	i	?	i	i	i
CCOC(=O)c1c(C)[nH]c(C)c1C(=O)COC(=O)c1ccc(OC)cc1	i	?	39.8µM	i	i	i
COc1ccccc1-n1cnc2cc(NCc3cccs3)ccc21	i	44.7µM	?	i	44.7µM	?
Cc1oc(-c2ccccc2)nc1CNC(=O)Nc1ccccc1	nt	i	i[12.7 µM]	nt	i	i
Cc1ccccc1CN1C[C@@H]2C[C@@H](c3cnc(N4CCOCC4)s3)N3CCC[C@@]23C1=O	i	i	35µM	50µM	i	i
C[N+](C)(C)CCOC(=O)C1(c2ccccc2)CCCC1	?	i	3.55µM	i	i[11.4 µM]	?
CCN1C[C@@H]2[C@@H]3C(=O)N(Cc4ccccc4)C(=O)[C@@H]3[C@](C)(C1=O)N2C(=O)c1ccc(Br)cc1	i	nt	nt	nt	i	i
Cc1ccc(S(=O)(=O)N2CCN(C(=O)C3CCN(C(=O)c4ccc(F)cc4)CC3)CC2)c(C)c1	i	i	?	nt	18µM	i
O=C(OC1CCCC1)c1ccc(Cl)cc1Cl	i	nt	nt	nt	i	i
